# Compound activity as filed in PubChem BioAssay.
# TGFb SMAD3 inh: TGF-b pathway inhibition; hit rate 1.2% among 410,000; Potency, µM (top dose mostly 46.1 µM), actives largely listed as inhibitors; AID 588855; HepG2 CAGA-GFP TGF-b/SMAD3 reporter, GFP fluorescence, 18 h; TGF-beta stimulated, 500 pg/mL final; also: nearly all actives have a fitted effect of over 65% in size
#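 Inhibition of TGF-beta-driven CAGA-GFP reporter expression in HEPG2 cells is measured by cellular GFP fluorescence after 18 h stimulation with 500 pg/mL recombinant TGF-beta in 1% FBS medium at 37 degrees C.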
# HT1080NT lethal: kills 2HG-producing HT-1080-NT fibrosarcoma cells; HT-1080-NT fibrosarcoma viability, CellTiter-Glo ATP luminescence, 48 h; Potency, µM (top dose mostly 46.1 µM), actives largely listed as cytotoxic; hit rate 1.6% among 360,000;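 also: NT is the 2HG producing partner of a matched IDH1 knockdown line; nearly all actives have a fitted effect of over 55% in size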
#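 A 48-hour cytotoxicity screen used HT-1080-NT cells plated 2 hours before compound delivery. ATP-based CellTiter-Glo luminescence measured viability, normalized to DMSO and no-cell controls.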
# S2 tox: viability counter-screen for ATXN expression inhibitors; S2 cells (HEK-293 line with an ATXN2-luciferase reporter) viability, CellTiter-Fluor protease fluorescence, 24 h; Potency, µM (series often up to 56.7 µM), most hits filed as cytotoxic; hit rate 0.49% among 400,000; AID 651635; also: nearly all actives have a fitted effect of over 40% in size
# HepG2 tox: counter-screen for TGF-b inhibitors: cytotoxicity in HepG2 cells; HepG2 CAGA-GFP viability, ATP luminescence, 18 h; Potency, µM (highest dose often 46.1 µM), usual class: cytotoxic; hit rate 0.76% among 410,000; AID 588856
#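 HepG2 CAGA-GFP cells (1000/well, DMEM with 1% FBS) received compound, then TGF-beta at 500 pg/mL final, and were incubated 18 hours at 37 degrees C. Viability was read by CellTiter-Glo luminescence. Media-only wells were set as complete cell-killing and DMSO as no toxicity.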
# HT1080 IDH1KD tx: HT-1080 IDH1 knockdown cell toxicity (counter line); hit rate 2% among 360,000; AID 686971; Potency, µM (series often up to 46.1 µM), usual class: cytotoxic; HT-1080 IDH1 knockdown viability, ATP luminescence, 48 h
#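 In this qHTS, HT-1080 cells depleted of IDH1 are exposed for 48 h at 37 °C to compound titrations. Toxicity is scored from CellTiter-Glo luminescence, with DMSO as full viability and medium alone as none.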
# ATXN2 expr inh: reduces ATXN2 reporter expression in HEK-293 cells | HEK-293 ATXN2-luciferase reporter, luminescence, 24 h | Potency, µM (top dose mostly 57 µM), most hits filed as inhibitors | hit rate 0.72% among 360,000 | AID 1745845; also: nearly all actives have a fitted effect of over 55% in size
#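 qHTS (up to 57 uM final) was run with 24 h compound exposure of reporter cells at 37 °C. Each well was multiplexed: SteadyGlo luminescence measured ATXN2-luciferase expression after a fluorogenic Gly-Phe-AFC viability readout (25 uM final).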
# Hits are given with their value; . = inactive; ? = inconclusive; / = not tested or not shown; [ ] = dose if it differs, or a comment. In the library only some 3.9% were active in any assay of this set; here they are far more common. Calls follow the shape of the dose curve; as a rule, active = well fitted curve in the direction sought with a large enough effect; inconclusive = small, poorly fitted or top-dose-only effect, or another doubt; inactive = no such curve, though single readings can be large; an effect the other way counts as inactive or inconclusive.
SMILES,TGFb SMAD3 inh,HT1080NT lethal,S2 tox,HepG2 tox,HT1080 IDH1KD tx,ATXN2 expr inh
CCOC(=O)c1cc(-c2ccccc2)n(CC(=O)NCc2ccccc2OC)c1C,.,/,/,.,/,/
Cc1n[nH]c(C)c1S(=O)(=O)N(CC(=O)NCc1ccccc1Cl)c1ccc(C(C)C)cc1,?,/,31.6µM,.,/,?
N#C/C(=C\c1ccccc1C(F)(F)F)C(=O)Nc1ccccc1,.,.,.,.,.,.
CC(=O)N1CCC[C@H]1C(=O)N1CCc2c(cnc(C)c2CNC(=O)/C=C/c2cccs2)C1,/,/,.,/,/,/
CCc1ccc(NS(=O)(=O)c2cc(-c3cnc(C4CC4)o3)ccc2C)cc1,?,/,?,.,/,?
Cc1ccccc1OCC(=O)N1N=C(C(F)(F)F)CC1(O)C(C)(C)C (stereo not given),?,?,.,11.2µM,?,.
Cc1cccc(N(C)c2nc3ccccc3c3nnc(C)n23)c1,?,/,/,.,/,/
CCn1cc(CN2CCCC(C(=O)Nc3cccc(-c4cc5ccccc5[nH]4)c3)C2)cn1 (stereo not given),?,16.4µM,.,.,?,?
CC1=CC(=NOC(=O)c2cccc([N+](=O)[O-])c2)C=C(C)C1=O,.,?,?,.,?,.
O=C(Nc1ccc(C(F)(F)F)cc1)c1cc(S(=O)(=O)NC2CCCCCC2)ccc1F,?,/,/,11µM,/,32µM
CCOc1ccc(N2C(=O)CC(SCCN)C2=O)cc1 (stereo not given),.,.,.,.,.,.
COC(=O)C(=NNc1c(C)n(C)n(-c2ccccc2)c1=O)C(=O)OC,.,?,.,.,.,.
CCOC(=O)c1c(-c2ccc(C)cc2)csc1NC(=O)CCN1CC(C)OC(C)C1 (stereo not given),?,.,.,20µM,?,.
CCOC(=O)c1c(-c2ccccc2)oc2ccc(NS(=O)(=O)c3ccccc3)cc12,15.8µM,/,?,.,/,?
Cn1c(SCc2ccccc2)nc(N)c(N=O)c1=O,?,.,?,10µM,.,/
CCCn1c(SCC(=O)Nc2ccccc2OC)nnc1-c1ccco1,.,16µM,?,.,18µM,.
Cc1cccc(NC2=C(NCCO)C(=O)c3ccccc3C2=O)c1,?,?,.,.,.,.
COc1cccc(-c2nc(CS(=O)(=O)CC(=O)NCCc3ccc(Cl)cc3)c(C)o2)c1,11µM,/,/,.,/,/
COc1ccc(-c2csc(NC(=O)CSc3nc4ccccc4c(=O)[nH]3)n2)cc1,.,18µM,.,.,16µM,.
Cc1ccc(S(=O)(=O)n2cccc2/C=C/[N+](=O)[O-])cc1,14.1µM,?,?,12.6µM,?,/
CCn1c2ccccc2c2cc(/C=N/NC(=O)c3cccc(C)c3)ccc21,.,.,.,.,?,?
Cc1ccc2nc(N(CCCN(C)C)C(=O)CCc3ccccc3)sc2c1,?,15µM,.,.,16µM,.
Fc1ccc(/C=N/Nc2nccnc2Cl)cc1,?,?,.,10µM,?,.
COc1cccc(/C=N/NC(=S)NC2CC3CC2C2C=CCC32)c1O (stereo not given),.,.,.,.,.,.
Clc1ccc(Cl)c(OCCCCNCc2ccccc2)c1,?,?,.,15.8µM,?,.
O=C(c1ccccc1)c1ccc(OCC(O)CNCc2ccc(F)cc2)cc1 (stereo not given),?,?,/,.,21µM,.
O=C(CCCCn1c(=O)[nH]c2ccsc2c1=O)N1CCN(c2cccc(C(F)(F)F)c2)CC1,10µM,/,?,.,/,?
O=C(NCc1cccnc1)c1nn(-c2ccc(Cl)cc2)nc1CO,.,/,/,.,/,/
CC(=O)NC(c1ccco1)c1ccc2cccnc2c1O (stereo not given),?,?,.,.,?,10µM
CCc1ccc(S(=O)(=O)c2nnn(-c3cccc(C)c3)c2N)cc1,.,/,.,.,/,.
